Reference: the supplement of paper PMC11732987, “Enantioselective OTUD7B fragment discovery through chemoproteomics screening and high-throughput optimisation” (Communications Chemistry, 2025)

Key:
Assay in all cases: log2 ratio of Biotin-Ahx-Ub-VS probe labelling (fragment/DMSO); higher = less target engagement (more negative = stronger competition), active = hit call of the paper (q ≤ 0.05, log2 ratio ≤ -1)
Settings in all cases: compound concentration: 200 uM; treatment time: 3 h
USP42 = biological target: T1, USP42 (UniProt Q9H9J4)
T1 sequence (whole entry): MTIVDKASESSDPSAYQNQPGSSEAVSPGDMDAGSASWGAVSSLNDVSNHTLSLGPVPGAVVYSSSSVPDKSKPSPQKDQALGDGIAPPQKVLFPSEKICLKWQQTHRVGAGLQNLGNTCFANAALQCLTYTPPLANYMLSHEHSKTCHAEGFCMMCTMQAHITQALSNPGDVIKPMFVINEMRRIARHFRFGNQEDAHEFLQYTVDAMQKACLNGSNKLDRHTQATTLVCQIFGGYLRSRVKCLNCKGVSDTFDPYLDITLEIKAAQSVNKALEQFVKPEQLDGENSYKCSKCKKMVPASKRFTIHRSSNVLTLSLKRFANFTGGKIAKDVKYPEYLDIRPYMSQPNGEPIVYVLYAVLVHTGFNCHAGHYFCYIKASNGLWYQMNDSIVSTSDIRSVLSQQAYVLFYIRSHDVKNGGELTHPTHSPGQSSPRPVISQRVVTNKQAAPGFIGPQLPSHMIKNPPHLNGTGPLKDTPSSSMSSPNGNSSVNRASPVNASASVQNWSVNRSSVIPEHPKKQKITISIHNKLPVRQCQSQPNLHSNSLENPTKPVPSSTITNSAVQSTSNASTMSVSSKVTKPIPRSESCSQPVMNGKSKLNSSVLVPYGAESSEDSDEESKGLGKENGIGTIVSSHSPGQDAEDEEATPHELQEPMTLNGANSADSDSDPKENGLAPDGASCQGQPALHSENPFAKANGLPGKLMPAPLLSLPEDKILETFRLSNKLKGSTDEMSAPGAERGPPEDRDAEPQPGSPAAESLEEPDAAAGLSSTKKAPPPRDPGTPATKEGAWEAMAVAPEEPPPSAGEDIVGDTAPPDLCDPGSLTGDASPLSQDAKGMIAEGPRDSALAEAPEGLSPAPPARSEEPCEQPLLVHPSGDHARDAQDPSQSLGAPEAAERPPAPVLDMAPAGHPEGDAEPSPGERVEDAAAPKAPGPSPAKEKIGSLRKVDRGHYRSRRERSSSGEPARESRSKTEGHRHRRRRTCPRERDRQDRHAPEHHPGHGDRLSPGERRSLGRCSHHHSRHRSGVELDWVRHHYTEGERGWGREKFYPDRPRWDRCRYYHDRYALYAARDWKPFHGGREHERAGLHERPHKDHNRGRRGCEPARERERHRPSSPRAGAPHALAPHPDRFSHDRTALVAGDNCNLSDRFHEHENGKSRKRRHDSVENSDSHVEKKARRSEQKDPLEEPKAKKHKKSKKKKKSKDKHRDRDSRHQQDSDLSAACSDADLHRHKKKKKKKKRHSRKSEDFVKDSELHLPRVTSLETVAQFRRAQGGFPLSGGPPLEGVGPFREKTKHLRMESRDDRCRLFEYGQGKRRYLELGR
Outline: (§1)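 Labelled DUBs were enriched with NeutrAvidin, digested with LysC and trypsin, and run by diaPASEF LC-MS/MS. The labelling used Biotin-Ahx-Ub-VS at 0.5 µM final for 1 h on HEK293T lysate (495 µg per sample) previously treated in triplicate with fragment at 200 µM or vehicle for 3 h. Values are average log2 fragment/vehicle ratios by unpaired t-test on global-median-normalised Spectronaut quantities of proteins with ≥2 unique peptides.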

USP46 = USP46 (UniProt P62068)
Outline: as §1

USP47 = biological target: T2, USP47 (UniProt Q96K76)
T2 sequence (whole entry): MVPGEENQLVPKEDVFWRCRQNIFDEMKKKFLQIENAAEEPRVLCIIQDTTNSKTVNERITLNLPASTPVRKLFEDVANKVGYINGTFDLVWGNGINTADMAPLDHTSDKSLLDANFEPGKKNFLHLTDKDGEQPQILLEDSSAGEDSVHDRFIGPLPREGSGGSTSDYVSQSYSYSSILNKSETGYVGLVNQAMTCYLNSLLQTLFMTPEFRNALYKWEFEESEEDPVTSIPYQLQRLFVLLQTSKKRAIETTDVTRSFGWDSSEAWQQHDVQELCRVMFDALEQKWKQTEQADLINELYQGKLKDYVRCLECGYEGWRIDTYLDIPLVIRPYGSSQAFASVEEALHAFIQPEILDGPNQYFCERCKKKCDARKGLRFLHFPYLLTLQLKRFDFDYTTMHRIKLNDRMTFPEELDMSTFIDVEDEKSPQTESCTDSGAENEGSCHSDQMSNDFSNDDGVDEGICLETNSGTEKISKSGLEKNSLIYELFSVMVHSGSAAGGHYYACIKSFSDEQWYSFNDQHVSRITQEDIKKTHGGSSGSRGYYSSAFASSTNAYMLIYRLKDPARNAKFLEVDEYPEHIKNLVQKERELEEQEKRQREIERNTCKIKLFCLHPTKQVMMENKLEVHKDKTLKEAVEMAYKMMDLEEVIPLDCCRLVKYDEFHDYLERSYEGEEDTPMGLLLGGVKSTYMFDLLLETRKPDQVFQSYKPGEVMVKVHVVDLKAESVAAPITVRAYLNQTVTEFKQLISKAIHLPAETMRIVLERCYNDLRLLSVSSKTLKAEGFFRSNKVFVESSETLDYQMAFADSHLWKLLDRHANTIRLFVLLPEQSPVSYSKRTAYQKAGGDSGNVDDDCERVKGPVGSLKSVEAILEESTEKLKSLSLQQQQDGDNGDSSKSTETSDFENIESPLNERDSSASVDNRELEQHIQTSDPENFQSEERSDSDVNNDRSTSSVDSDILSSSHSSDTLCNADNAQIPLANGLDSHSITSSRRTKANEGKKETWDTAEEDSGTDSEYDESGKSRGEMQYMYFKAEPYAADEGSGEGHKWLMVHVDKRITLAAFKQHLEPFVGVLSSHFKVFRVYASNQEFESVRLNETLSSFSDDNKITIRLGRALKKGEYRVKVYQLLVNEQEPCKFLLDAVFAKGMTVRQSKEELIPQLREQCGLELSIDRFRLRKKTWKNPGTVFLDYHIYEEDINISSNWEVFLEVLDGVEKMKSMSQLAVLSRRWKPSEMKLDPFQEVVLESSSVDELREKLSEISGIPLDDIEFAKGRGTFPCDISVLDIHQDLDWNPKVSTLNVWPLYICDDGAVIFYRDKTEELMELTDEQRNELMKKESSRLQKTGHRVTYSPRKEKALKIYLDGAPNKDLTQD
Outline: as §1

USP48 = biological target: T3, USP48 (UniProt Q86UV5)
T3 sequence (whole entry): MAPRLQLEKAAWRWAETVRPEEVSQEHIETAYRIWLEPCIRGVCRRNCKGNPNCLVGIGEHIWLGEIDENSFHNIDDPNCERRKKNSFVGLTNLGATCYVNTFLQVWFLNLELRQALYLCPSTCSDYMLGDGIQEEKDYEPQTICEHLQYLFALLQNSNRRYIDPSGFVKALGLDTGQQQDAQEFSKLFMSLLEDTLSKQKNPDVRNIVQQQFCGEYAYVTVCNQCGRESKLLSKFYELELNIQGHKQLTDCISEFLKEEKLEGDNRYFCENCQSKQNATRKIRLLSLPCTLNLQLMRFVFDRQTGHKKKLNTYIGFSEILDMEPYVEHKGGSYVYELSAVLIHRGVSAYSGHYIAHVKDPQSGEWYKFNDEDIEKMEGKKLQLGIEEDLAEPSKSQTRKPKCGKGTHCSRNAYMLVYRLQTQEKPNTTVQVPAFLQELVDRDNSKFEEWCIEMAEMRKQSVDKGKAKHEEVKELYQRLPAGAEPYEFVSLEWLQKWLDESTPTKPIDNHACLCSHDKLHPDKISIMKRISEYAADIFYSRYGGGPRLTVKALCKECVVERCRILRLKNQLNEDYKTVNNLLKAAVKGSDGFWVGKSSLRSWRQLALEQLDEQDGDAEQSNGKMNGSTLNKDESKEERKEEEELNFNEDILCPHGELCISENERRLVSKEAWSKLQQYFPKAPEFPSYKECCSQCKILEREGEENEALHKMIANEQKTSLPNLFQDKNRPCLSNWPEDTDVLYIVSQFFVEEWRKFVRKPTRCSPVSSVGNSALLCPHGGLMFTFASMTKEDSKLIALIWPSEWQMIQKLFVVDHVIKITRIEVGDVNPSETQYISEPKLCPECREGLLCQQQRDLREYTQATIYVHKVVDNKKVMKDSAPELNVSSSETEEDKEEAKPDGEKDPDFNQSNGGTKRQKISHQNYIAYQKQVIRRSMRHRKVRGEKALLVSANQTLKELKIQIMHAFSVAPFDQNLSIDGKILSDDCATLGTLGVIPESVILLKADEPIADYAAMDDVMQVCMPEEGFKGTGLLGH
Outline: as §1

USP5 = biological target: T4, USP5 (UniProt P45974)
T4 sequence (whole entry): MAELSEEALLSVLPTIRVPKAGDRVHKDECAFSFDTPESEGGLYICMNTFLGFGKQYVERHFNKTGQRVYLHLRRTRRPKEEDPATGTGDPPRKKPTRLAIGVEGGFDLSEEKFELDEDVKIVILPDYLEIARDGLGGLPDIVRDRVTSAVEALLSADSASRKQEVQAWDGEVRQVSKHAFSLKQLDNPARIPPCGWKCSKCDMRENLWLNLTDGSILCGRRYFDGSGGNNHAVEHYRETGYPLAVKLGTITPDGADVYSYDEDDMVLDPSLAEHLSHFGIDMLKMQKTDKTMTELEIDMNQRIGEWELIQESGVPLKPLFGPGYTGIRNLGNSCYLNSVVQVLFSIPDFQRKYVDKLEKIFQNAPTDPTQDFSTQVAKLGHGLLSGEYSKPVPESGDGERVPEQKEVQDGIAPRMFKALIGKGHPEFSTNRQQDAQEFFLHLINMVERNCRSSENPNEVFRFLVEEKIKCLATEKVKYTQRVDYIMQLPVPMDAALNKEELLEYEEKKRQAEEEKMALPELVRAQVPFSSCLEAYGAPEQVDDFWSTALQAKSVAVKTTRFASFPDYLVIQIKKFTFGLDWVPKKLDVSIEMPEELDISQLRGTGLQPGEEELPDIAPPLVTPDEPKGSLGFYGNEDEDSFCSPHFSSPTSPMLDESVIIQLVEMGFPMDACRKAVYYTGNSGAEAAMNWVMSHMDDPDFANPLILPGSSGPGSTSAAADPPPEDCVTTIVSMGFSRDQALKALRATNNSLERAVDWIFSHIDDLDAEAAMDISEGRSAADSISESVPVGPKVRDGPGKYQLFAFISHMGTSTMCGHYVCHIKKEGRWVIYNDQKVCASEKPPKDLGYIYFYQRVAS
Outline: as §1

USP54 = USP54 (UniProt Q70EL1)
Outline: as §1

USP7 = USP7 (UniProt Q93009)
Outline: as §1

USP8 = biological target: T5, USP8 (UniProt P40818)
T5 sequence (whole entry): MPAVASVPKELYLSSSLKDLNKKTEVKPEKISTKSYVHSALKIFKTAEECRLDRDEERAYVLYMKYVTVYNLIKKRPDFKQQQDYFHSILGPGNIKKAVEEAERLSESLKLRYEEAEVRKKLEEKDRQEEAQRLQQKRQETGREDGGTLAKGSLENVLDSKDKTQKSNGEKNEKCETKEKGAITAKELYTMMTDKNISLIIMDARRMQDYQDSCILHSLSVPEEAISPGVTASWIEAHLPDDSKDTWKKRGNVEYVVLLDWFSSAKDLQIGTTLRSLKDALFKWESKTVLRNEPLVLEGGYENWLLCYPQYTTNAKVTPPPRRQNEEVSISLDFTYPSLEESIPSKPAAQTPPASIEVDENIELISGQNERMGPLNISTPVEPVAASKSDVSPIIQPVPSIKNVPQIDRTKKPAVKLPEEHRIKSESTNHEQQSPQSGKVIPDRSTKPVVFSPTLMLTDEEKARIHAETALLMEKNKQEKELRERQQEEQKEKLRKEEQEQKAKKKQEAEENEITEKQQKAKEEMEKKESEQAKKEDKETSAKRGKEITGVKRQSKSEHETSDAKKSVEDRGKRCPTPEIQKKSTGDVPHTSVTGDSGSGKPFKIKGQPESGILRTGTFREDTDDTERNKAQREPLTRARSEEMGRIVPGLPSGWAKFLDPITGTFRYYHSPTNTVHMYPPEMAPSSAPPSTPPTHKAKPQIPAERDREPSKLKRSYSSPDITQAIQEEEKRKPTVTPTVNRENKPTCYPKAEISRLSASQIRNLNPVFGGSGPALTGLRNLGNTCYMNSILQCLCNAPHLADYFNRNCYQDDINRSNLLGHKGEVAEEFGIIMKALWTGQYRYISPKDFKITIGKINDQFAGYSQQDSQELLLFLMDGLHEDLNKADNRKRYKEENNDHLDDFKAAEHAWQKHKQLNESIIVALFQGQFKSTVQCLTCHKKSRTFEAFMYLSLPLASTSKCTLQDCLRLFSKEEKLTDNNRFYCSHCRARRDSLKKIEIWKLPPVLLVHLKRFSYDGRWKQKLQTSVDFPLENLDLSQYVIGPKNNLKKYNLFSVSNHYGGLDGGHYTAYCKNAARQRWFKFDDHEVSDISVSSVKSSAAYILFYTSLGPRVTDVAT
Outline: as §1

USP9X = USP9X (UniProt Q93008)
Outline: as §1

UniProt O00487 = biological target: UniProt O00487
Outline: as §1

Measured: log2 ratio of Biotin-Ahx-Ub-VS probe labelling

Sequence of USP46 (P62068 whole entry): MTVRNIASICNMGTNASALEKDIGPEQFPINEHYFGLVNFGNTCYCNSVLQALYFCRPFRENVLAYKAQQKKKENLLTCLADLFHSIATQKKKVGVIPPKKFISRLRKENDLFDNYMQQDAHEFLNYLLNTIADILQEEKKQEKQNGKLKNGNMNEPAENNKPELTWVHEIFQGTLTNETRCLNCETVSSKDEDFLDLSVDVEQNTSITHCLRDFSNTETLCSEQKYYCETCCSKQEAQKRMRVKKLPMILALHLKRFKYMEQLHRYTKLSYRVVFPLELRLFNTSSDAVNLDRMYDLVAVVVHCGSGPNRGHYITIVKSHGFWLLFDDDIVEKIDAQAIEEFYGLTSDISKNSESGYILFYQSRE
Sequence of USP54 (Q70EL1 whole entry): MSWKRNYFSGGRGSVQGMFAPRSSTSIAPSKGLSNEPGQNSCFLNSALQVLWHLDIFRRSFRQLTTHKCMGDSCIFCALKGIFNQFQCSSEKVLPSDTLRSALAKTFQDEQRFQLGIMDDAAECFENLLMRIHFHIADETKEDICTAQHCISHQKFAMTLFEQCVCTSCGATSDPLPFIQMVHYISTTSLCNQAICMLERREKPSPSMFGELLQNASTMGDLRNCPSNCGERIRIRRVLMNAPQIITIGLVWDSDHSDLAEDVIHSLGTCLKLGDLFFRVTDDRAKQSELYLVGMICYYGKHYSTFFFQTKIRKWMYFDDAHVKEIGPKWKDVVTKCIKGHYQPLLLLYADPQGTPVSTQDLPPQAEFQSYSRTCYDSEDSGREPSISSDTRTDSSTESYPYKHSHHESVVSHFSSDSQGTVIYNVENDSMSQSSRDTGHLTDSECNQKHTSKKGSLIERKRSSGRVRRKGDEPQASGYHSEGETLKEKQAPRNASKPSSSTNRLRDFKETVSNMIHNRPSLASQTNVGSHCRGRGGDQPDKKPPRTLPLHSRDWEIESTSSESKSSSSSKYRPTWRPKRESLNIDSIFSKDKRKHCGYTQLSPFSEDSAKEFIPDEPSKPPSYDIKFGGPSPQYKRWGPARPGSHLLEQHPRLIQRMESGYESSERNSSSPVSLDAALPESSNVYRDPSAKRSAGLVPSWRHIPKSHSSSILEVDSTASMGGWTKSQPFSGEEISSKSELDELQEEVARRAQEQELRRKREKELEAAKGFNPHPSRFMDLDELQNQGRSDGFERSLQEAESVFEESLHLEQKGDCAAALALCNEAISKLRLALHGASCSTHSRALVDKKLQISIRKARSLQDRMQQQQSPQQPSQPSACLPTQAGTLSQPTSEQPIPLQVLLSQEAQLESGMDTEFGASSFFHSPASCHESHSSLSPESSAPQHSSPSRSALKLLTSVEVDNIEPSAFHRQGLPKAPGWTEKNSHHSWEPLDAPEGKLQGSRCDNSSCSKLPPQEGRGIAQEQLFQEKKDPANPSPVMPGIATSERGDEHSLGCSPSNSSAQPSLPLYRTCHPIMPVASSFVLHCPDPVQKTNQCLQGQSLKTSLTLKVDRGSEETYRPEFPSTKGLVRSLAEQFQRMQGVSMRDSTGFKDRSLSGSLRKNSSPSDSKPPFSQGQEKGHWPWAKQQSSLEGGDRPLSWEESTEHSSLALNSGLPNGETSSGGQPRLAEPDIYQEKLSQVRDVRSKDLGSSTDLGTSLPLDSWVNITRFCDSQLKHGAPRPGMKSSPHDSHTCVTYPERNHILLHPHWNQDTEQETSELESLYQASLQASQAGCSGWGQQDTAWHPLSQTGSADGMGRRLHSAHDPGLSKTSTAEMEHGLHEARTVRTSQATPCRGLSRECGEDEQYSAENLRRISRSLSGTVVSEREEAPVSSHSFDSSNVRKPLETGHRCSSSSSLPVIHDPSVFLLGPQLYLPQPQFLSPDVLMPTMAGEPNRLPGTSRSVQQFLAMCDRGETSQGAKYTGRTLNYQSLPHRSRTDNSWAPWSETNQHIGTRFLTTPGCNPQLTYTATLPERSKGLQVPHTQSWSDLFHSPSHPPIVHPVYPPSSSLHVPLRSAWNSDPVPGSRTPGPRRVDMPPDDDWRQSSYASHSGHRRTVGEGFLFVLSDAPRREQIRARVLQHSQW
Sequence of USP9X (Q93008 whole entry): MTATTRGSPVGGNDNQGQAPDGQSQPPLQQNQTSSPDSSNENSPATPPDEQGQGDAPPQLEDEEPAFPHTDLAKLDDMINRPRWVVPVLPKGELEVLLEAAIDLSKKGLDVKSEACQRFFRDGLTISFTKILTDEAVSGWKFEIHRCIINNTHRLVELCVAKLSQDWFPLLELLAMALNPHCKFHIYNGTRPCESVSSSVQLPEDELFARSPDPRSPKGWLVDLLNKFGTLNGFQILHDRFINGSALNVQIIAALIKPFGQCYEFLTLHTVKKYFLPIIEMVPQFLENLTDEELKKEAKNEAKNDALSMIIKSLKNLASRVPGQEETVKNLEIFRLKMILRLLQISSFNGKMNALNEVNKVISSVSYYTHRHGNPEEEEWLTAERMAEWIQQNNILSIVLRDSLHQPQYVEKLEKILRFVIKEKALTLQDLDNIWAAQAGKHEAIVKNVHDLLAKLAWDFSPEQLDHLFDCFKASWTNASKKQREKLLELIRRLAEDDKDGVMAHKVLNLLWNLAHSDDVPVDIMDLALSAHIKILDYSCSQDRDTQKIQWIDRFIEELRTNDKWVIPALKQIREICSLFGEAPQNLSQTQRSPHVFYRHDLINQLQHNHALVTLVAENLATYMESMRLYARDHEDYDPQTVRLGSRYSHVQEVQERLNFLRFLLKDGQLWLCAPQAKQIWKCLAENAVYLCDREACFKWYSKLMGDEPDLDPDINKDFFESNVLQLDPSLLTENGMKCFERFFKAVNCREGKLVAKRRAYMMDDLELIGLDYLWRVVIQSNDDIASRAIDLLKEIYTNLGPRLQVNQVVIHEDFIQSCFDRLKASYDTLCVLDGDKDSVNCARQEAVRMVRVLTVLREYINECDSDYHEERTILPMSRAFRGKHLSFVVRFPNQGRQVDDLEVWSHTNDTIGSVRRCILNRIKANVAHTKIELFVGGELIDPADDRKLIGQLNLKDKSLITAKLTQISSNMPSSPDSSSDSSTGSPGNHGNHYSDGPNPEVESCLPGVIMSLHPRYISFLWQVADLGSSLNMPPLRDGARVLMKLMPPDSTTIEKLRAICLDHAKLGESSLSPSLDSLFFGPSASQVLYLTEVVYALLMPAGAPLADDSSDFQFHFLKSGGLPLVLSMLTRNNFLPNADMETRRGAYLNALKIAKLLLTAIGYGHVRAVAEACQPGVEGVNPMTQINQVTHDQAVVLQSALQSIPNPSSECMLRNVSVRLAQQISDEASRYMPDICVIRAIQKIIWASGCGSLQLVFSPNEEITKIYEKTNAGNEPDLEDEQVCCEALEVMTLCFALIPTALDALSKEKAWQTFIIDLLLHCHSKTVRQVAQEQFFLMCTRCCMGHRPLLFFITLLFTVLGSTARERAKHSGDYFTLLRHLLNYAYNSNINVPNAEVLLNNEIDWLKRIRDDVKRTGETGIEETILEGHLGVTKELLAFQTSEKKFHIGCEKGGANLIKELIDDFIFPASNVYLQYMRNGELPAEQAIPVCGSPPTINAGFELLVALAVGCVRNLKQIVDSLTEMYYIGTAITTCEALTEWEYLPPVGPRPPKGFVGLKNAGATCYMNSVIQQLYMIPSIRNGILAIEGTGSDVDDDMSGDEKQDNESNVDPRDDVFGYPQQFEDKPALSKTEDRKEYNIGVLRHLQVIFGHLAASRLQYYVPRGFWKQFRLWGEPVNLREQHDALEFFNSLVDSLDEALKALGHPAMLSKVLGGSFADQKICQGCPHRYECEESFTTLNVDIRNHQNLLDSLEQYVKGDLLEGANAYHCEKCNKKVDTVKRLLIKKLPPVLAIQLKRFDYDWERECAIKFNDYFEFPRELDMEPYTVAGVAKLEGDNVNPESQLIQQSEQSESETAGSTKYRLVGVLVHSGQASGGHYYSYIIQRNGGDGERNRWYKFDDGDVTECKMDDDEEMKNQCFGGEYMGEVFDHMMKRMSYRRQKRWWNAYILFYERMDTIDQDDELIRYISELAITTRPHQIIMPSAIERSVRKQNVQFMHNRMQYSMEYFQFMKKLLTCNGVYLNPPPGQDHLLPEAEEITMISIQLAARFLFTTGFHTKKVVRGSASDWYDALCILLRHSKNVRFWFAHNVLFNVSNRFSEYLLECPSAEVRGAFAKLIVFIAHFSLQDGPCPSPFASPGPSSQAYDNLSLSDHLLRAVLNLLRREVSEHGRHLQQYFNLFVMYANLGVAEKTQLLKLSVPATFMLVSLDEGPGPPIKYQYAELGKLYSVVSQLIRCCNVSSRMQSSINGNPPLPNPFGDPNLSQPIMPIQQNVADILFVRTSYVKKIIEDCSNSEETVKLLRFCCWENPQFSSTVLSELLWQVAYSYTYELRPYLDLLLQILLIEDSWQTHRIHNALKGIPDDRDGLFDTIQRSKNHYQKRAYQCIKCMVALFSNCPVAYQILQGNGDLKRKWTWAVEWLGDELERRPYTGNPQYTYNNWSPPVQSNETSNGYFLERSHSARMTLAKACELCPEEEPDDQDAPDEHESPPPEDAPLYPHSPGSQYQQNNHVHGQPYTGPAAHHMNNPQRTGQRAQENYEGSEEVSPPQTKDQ
Sequence of UniProt O00487 (O00487 whole entry): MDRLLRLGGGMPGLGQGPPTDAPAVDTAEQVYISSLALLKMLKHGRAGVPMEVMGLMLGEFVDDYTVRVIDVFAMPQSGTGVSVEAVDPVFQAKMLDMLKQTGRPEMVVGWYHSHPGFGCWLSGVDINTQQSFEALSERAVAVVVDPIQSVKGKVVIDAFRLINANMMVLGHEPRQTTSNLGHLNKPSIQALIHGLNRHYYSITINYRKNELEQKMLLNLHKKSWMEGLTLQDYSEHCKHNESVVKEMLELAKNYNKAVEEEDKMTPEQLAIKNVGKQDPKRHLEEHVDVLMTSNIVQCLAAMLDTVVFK

C/C(=C\CNC(=O)CCl)c1cnn(C)c1.Cl
inactive: USP42 0.377 | USP46 -0.21 | USP47 -0.51 | USP48 -0.224 | USP5 -0.543 | USP54 -0.0188 | USP7 -0.224 | USP8 0.115 | USP9X -0.138 | UniProt O00487 -0.0232
